PubChem BioAssay (NCI)
This is part of a sample that, as a whole, favours compounds with a hit. Of some 79,000 tested, about 15% had one in any assay. A number with no mark means an inactive call. Activity calls are given as the source filed them. No stated cut-off is given here; in the data, active means growth inhibition above about 70%; inactive means the rest.

Columns and labels:
[1] = NCI Yeast Anticancer Drug Screen. Data for the rad50 strain (AID 155);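 further: 0% = growth of vehicle-only cultures of the same strain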; conditions: S. cerevisiae rad50 strain growth inhibition; at 50.0 µM; active compounds read high
Procedure, shortened: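 Compounds were tested on a yeast strain with an engineered DNA damage repair alteration; the reported value is growth inhibition normalised to vehicle treatment.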

[2] = NCI Yeast Anticancer Drug Screen. Data for the mec2-1 strain (AID 157); conditions: S. cerevisiae mec2-1 strain, at 50.0 µM, active compounds read high
Procedure, shortened: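 Compounds were applied to mec2-1 yeast cells. Their growth was then compared with that of vehicle-treated cultures to give growth inhibition.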

[3] = NCI Yeast Anticancer Drug Screen. Data for the sgs1 mgt1 strain (AID 161);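 further: 0% = growth of cultures given vehicle only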; conditions: S. cerevisiae sgs1 mgt1 strain, at 50.0 µM, active compounds read high
Procedure, shortened: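 This yeast growth screen uses a strain with defined DNA-repair lesions; compound-treated growth is compared with vehicle-treated growth.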

[4] = NCI Yeast Anticancer Drug Screen. Data for the cln2 rad14 strain (AID 165);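 further: 0% = growth equal to vehicle treated cultures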; conditions: S. cerevisiae cln2 rad14 strain, at 50.0 µM, active compounds read high
Procedure, shortened: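 Strain: cln2 rad14 yeast, altered in cell cycle control and DNA damage repair. Read-out: growth inhibition vs vehicle.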

[5] = NCI Yeast Anticancer Drug Screen. Data for the bub3 strain (AID 167); conditions: S. cerevisiae bub3 mutant strain, at 50.0 µM, active compounds read high
Procedure, shortened: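 Growth of a checkpoint-deficient yeast mutant is measured after compound exposure. Values represent inhibition relative to vehicle.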

[6] = NCI Yeast Anticancer Drug Screen. Data for the mlh1 rad18 strain (AID 175); conditions: S. cerevisiae mlh1 rad18 strain growth inhibition; at 50.0 µM; active compounds read high
Procedure, shortened: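 A repair-deficient yeast strain is exposed to test compound, and growth is scored relative to vehicle-treated controls.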

COC(=O)/C=C/c1ccc([N+](=O)[O-])cc1
growth inhibition [1]: -6.3% | growth inhibition [2]: -2.5% | growth inhibition [3]: 20.9% | growth inhibition [4]: -24% | growth inhibition [5]: 8.15% | growth inhibition [6]: -18.2%

O=C(Cn1c2c(c3ccccc31)CCCC2)N1CCCCC1
growth inhibition [1]: -40.5% | growth inhibition [2]: -74% | growth inhibition [3]: -31.2% | growth inhibition [4]: -22.2% | growth inhibition [5]: -8.6% | growth inhibition [6]: -26.2%

C/C=C/C(=O)N(CC)CC
growth inhibition [1]: 9% | growth inhibition [2]: -4.25% | growth inhibition [3]: 3.75% | growth inhibition [4]: 1.65% | growth inhibition [5]: -24.9% | growth inhibition [6]: 10.8%

CCCN(CCC)S(=O)(=O)c1ccc(NC(=O)Oc2ccc([N+](=O)[O-])cc2)cc1
growth inhibition [1]: 42.5% | growth inhibition [2]: 18.1% | growth inhibition [3]: 33.5% | growth inhibition [4]: 29.9% | growth inhibition [5]: 5.85% | growth inhibition [6]: 34.4%

CC(=O)Nc1cc(C)c(C(=O)O)c(C)c1
growth inhibition [1]: -26.5% | growth inhibition [2]: -19.4% | growth inhibition [3]: -9.35% | growth inhibition [4]: -18.1% | growth inhibition [5]: -24.9% | growth inhibition [6]: -21.4%

Nc1n[nH]c(=S)n1Cc1ccccc1
growth inhibition [1]: -21.8% | growth inhibition [2]: -10% | growth inhibition [3]: -27.1% | growth inhibition [4]: -18.2% | growth inhibition [5]: -14.6% | growth inhibition [6]: -10.7%

CC12CCCCC1=C(F)C(F)(F)S2 (stereo not given)
growth inhibition [1]: 0.15% | growth inhibition [2]: -17.4% | growth inhibition [3]: 7.45% | growth inhibition [4]: 24.6% | growth inhibition [5]: -2.45% | growth inhibition [6]: 17.7%

CCCCCCCCCCCCCCCCOc1ccc2ccccc2c1
growth inhibition [1]: 4.15% | growth inhibition [2]: -6.25% | growth inhibition [3]: 14.9% | growth inhibition [4]: -56.4% | growth inhibition [5]: 10.2% | growth inhibition [6]: 29.2%

CC1CC2(CCC1OCc1ccccc1)OCCO2 (stereo not given)
growth inhibition [1]: 0.25% | growth inhibition [2]: -6.85% | growth inhibition [3]: -2.3% | growth inhibition [4]: 2.2% | growth inhibition [5]: 13.3% | growth inhibition [6]: -1.7%

COc1cc(C2C(Cl)C(=O)N2NC(=O)c2ccc(N)cc2)cc(Br)c1O (stereo not given)
growth inhibition [1]: 16.3% | growth inhibition [2]: 0.95% | growth inhibition [3]: 4.05% | growth inhibition [4]: -38% | growth inhibition [5]: 5.85% | growth inhibition [6]: -11.2%

CC(C)CCCC(C)CCCC(C)CCCC(C)CC(=O)O (stereo not given)
growth inhibition [1]: -9.35% | growth inhibition [2]: -25.5% | growth inhibition [3]: -16.9% | growth inhibition [4]: 43% | growth inhibition [5]: -1.2% | growth inhibition [6]: -23.3%

CCCCCCCCCCCCCCCC[N+]1(CC)CCSCC1
growth inhibition [1]: 96.6% (active) | growth inhibition [2]: 97.9% (active) | growth inhibition [3]: 97.2% (active) | growth inhibition [4]: 97.5% (active) | growth inhibition [5]: 97.1% (active) | growth inhibition [6]: 97.8% (active)

Cc1ccc(S(=O)(=O)NN=C2CCCCCC2)cc1
growth inhibition [1]: 8.65% | growth inhibition [2]: 7.55% | growth inhibition [3]: 8.75% | growth inhibition [4]: -24.9% | growth inhibition [5]: -12.4% | growth inhibition [6]: 5.65%

NC1CCCCC1N.O=S(=O)([O-])CCCNC1CCCCC1.O=S(=O)([O-])CCCNC1CCCCC1.[Pt+4]
growth inhibition [1]: -6.3% | growth inhibition [2]: -8.15% | growth inhibition [3]: -15.7% | growth inhibition [4]: -23.6% | growth inhibition [5]: -21.1% | growth inhibition [6]: 15.9%

CCCCCCCCCCCCCCCCOc1cccc(/C(=N/NS(C)(=O)=O)N2CCCCC2)c1
growth inhibition [1]: -16.1% | growth inhibition [2]: -30.6% | growth inhibition [3]: -8.3% | growth inhibition [4]: 1.75% | growth inhibition [5]: -16.8% | growth inhibition [6]: -5.5%

COC(=O)c1ccccc1-n1c(-c2ccc([N+](=O)[O-])cc2)csc1=NC(=O)c1cccc([N+](=O)[O-])c1
growth inhibition [1]: -2.15% | growth inhibition [2]: -2.15% | growth inhibition [3]: 19.4% | growth inhibition [4]: -1.05% | growth inhibition [5]: -1.15% | growth inhibition [6]: 12.7%

CCCCCCCCOC(=O)C(C)OC(C)=O (stereo not given)
growth inhibition [1]: 17.2% | growth inhibition [2]: 2.05% | growth inhibition [3]: 2.3% | growth inhibition [4]: 13.8% | growth inhibition [5]: 12.3% | growth inhibition [6]: 12.1%

c1ccc(N2CCSCC2)cc1
growth inhibition [1]: 2.95% | growth inhibition [2]: -5.45% | growth inhibition [3]: -21.9% | growth inhibition [4]: -6.25% | growth inhibition [5]: 0.3% | growth inhibition [6]: -7.15%

COc1ccc2c(c1)CC[C@@H]1[C@@H]2CC[C@@]2(C)[C@H]1C[C@@](C)(O)[C@H]2O
growth inhibition [1]: -5.65% | growth inhibition [2]: 3.05% | growth inhibition [3]: -2.45% | growth inhibition [4]: -59.9% | growth inhibition [5]: 10.8% | growth inhibition [6]: -11.7%

Nc1nc(Cl)cc(NCCCNc2cc(Cl)nc(N)n2)n1
growth inhibition [1]: -1.55% | growth inhibition [2]: 6.55% | growth inhibition [3]: 13.3% | growth inhibition [4]: 1.15% | growth inhibition [5]: 3.65% | growth inhibition [6]: 4.35%
